In the supplement of paper PMC10849652:
The full data set covers some 8,800 targets. This sample favours those with a hit. About 0.5% of all pairs of compound and target were hits. Values without a mark were called inactive.

How the values were obtained:
Experiment in all cases: log2 fold change, soluble protein after heating vs DMSO (PISA); higher = thermal stabilisation; K562 lysate, 10 uM; active = over 0.2 and 3.5 SD of the protein, either way, in both replicates (recomputed)
[1] = compound: C#Cc1cccc(Nc2ncnc3cc(OCCOC)c(OCCOC)cc23)c1 [erlotinib]
Method in brief: (§1)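 Log-two fold change in thermal stability relative to solvent controls is reported from duplicates. For each sample, crude K562 extract from dounce-homogenised pellets in PBS pH 7.4 with 1 mM MgCl2, at 1 mg/mL protein, was treated with 10 μM compound for 30 min. Aliquots heated for 3 min across 48°C-58°C were pooled, brought to 0.5% NP-40 at 4°C and cleared at 21,000xg for 90 min. The supernatant was quantified by TMTpro 16plex LC-MS/MS with channel sums equalised.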

[2] = compound: C/C(=N\NC(=O)C1=CC(=CC=C1)S(=O)(=O)N2CCOCC2)/C3=C(C=CC(=C3)Cl)O
Method in brief: as §1

[3] = compound: C1=CC(=CC=C1C2=NC3=C(N2)C=C(C=C3)C(=O)N)OC4=CC=C(C=C4)Cl
Method in brief: as §1

[4] = compound: C1=CC2=C(C=CC(=C2)/C=C\3/C(=O)NC(=NCC4=CC=CS4)S3)N=C1
Method in brief: as §1

[5] = compound: C1=CC2=NC=CN=C2C=C1/C=C/3\C(=O)NC(=O)S3
Method in brief: as §1

[6] = compound: C1=CC=C(C=C1)C2=NC(=C(N2)C3=CC=NC=C3)C4=CC(=C(C=C4)Cl)O
Method in brief: as §1

[7] = compound: C1=CC=C2C(=C1)C3=NNC4=CC=CC(=C43)C2=O
Method in brief: as §1

[8] = compound: C1CCN(C1)C(=O)NC2=CC=CC(=C2)NC3=NC=C(C(=N3)NCCC4=CN=CN4)Br
Method in brief: as §1

[9] = compound: C1CN(CCC1(CC2=CC=C(C=C2)Cl)N)C3=NC=NC4=C3C=CN4
Method in brief: as §1

[10] = compound: C1COCCN1CCN2C3=CC=CC=C3N=C2NC(=O)C4=CC(=CC=C4)[N+](=O)[O-] [IRAK-1-4 Inhibitor I]
Method in brief: as §1

UniProt Q5H9F3, sequence (Q5H9F3 whole entry, looked up): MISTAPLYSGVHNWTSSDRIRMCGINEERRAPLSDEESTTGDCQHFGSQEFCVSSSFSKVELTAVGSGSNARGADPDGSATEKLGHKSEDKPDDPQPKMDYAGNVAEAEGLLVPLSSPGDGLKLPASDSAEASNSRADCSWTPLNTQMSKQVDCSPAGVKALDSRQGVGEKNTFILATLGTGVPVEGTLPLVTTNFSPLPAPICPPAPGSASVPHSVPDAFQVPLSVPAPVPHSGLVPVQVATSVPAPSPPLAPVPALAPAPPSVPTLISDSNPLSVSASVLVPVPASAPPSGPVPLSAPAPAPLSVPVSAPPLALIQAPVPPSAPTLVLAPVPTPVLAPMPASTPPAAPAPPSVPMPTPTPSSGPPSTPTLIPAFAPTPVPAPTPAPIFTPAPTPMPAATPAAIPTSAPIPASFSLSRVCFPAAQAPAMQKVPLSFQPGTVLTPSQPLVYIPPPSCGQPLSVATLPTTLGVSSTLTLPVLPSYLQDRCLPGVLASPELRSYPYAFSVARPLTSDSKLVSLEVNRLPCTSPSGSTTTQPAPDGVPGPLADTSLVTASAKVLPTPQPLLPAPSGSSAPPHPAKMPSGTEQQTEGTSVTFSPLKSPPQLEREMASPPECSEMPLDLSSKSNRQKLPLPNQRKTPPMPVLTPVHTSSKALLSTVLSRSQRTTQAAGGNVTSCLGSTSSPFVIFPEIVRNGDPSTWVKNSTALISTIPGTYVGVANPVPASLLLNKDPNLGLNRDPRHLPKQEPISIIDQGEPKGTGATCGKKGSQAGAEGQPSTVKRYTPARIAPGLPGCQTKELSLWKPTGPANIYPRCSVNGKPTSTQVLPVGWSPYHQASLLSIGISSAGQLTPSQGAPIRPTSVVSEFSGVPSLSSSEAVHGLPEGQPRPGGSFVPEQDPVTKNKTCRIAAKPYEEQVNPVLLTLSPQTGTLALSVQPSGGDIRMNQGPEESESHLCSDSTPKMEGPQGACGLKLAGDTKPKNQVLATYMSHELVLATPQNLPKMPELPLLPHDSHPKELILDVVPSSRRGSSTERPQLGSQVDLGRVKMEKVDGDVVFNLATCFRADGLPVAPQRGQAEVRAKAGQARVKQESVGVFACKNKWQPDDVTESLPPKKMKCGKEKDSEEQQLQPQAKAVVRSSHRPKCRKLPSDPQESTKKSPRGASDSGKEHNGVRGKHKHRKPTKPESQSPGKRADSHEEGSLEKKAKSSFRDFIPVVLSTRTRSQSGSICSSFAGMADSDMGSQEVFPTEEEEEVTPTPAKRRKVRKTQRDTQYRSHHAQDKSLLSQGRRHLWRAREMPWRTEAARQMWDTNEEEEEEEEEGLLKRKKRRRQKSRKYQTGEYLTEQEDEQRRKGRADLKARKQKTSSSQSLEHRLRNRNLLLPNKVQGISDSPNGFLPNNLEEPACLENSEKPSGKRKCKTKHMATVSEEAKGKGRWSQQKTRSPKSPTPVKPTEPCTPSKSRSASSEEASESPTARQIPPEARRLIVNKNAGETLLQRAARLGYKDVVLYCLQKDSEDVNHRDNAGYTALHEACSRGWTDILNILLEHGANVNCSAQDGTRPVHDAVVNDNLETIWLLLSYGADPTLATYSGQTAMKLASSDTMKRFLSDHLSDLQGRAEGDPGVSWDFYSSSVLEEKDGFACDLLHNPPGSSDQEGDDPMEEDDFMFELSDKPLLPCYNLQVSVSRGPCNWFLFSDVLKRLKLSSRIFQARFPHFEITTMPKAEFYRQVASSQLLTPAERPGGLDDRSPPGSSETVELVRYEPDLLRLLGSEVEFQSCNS
UniProt P15056, sequence (P15056 whole entry, looked up): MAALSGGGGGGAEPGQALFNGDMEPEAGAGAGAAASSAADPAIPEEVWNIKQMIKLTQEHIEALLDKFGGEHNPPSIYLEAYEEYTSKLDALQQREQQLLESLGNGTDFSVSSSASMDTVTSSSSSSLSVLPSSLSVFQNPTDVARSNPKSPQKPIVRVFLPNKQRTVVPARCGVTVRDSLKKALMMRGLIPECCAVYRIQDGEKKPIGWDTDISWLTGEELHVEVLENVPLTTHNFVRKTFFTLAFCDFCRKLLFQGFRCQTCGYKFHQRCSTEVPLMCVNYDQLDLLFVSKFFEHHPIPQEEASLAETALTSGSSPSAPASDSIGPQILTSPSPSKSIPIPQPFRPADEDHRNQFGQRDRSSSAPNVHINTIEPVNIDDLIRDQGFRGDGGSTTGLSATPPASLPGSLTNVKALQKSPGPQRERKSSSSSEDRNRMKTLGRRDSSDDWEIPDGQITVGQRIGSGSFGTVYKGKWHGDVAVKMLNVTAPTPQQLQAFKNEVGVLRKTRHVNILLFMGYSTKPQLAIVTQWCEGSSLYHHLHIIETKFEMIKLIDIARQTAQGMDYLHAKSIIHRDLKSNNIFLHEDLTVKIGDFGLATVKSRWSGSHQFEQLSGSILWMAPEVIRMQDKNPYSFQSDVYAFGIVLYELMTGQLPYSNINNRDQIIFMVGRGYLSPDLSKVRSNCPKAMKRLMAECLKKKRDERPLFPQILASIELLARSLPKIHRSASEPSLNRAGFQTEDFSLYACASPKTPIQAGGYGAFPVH
UniProt O60826, sequence (O60826 whole entry, looked up): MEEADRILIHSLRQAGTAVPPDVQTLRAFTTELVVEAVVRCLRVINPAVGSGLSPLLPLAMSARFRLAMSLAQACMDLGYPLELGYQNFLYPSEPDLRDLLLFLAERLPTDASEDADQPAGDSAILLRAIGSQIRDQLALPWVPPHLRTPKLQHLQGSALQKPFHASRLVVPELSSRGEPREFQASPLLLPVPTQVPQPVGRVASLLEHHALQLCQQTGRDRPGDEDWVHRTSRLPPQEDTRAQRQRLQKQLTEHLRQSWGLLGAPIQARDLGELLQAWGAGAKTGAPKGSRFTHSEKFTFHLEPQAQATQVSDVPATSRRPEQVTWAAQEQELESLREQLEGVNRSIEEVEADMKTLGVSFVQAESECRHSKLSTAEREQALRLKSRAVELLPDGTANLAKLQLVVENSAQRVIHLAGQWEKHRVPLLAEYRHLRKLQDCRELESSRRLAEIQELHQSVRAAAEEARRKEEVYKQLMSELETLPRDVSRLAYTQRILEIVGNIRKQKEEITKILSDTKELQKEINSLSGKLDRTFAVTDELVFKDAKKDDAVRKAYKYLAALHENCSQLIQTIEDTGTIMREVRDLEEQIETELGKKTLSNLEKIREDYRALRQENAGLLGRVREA
UniProt P83916, sequence (P83916 whole entry, looked up): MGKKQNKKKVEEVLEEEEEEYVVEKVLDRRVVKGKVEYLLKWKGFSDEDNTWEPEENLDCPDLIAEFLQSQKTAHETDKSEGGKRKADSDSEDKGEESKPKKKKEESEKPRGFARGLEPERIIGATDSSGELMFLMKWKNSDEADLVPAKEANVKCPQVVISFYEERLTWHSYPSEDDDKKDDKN
UniProt P49069, sequence (P49069 whole entry, looked up): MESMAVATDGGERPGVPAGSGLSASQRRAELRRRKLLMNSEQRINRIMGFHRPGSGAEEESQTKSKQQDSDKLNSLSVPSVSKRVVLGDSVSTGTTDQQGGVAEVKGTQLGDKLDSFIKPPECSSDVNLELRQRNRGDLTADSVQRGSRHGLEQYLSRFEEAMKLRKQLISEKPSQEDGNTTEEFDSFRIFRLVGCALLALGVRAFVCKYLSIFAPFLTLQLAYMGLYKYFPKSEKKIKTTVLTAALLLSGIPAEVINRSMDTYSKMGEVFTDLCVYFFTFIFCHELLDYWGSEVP
UniProt Q9Y6H1, sequence (Q9Y6H1 whole entry, looked up): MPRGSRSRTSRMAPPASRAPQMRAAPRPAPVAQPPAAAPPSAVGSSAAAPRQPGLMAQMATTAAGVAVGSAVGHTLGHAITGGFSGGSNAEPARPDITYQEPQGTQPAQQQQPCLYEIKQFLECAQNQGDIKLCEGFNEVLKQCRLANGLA
UniProt Q5U623, sequence (Q5U623 whole entry, looked up): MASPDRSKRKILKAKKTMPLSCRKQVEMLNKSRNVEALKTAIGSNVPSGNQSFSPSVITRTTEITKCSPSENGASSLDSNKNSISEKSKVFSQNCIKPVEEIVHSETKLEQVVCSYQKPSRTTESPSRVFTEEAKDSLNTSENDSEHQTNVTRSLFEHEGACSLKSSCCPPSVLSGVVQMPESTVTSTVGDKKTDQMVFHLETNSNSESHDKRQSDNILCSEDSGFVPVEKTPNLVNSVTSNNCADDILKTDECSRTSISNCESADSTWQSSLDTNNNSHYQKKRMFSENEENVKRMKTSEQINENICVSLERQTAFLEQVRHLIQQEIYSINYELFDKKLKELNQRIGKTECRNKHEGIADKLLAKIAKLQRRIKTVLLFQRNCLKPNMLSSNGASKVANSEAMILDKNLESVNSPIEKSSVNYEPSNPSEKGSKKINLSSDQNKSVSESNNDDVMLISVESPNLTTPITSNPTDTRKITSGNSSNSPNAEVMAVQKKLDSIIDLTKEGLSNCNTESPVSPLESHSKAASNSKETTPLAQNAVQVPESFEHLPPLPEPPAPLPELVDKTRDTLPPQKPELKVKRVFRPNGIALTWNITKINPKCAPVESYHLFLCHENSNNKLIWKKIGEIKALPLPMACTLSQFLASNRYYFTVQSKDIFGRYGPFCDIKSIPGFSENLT
UniProt Q8WUX2, sequence (Q8WUX2 whole entry, looked up): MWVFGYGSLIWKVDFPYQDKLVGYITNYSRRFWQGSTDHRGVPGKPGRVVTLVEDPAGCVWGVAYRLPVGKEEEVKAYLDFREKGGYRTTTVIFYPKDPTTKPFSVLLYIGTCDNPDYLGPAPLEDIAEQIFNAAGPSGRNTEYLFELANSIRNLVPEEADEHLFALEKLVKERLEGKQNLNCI
UniProt P49918, sequence (P49918 whole entry, looked up): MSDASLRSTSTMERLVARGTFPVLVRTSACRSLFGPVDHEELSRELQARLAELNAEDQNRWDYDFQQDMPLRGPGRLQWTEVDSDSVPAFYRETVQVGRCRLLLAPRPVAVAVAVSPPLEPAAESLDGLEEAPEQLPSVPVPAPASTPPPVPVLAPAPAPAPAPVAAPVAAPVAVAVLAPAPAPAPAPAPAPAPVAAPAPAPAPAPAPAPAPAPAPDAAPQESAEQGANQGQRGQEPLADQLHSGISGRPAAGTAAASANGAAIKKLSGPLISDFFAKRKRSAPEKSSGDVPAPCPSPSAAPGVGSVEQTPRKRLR

Row | Target | log2 fold change [1] | log2 fold change [2] | log2 fold change [3] | log2 fold change [4] | log2 fold change [5] | log2 fold change [6] | log2 fold change [7] | log2 fold change [8] | log2 fold change [9] | log2 fold change [10]
1 | CCNK isoform 4 (UniProt O75909) | -0.018 | -0.022 | -0.012 | -0.016 | -0.062 | -0.039 | -0.001 | 0.01 | 0.002 | -0.021
2 | CCDC22 (UniProt O60826) | -0.039 | -0.007 | 0.002 | 0.02 | -0.03 | -0.017 | -0.06 | 0.007 | 0.03 | 0.011
3 | CAMKK2 (UniProt Q96RR4) | -0.033 | -0.028 | -0.045 | -0.057 | -0.014 | 0.005 | 0.002 | 0.135 | 0.033 | -0.027
4 | CAMLG (UniProt P49069) | -0.002 | 0.05 | -0.013 | 0.004 | -0.001 | 0.035 | -0.033 | 0.029 | -0.028 | -0.025
5 | CDKN1C (UniProt P49918) | -0.021 | 0.34 | -0.015 | -0.159 | 0.065 | -0.032 | -0.461 (active) | 0.053 | 0.009 | 0.069
6 | CHAF1A (UniProt Q13111) | -0.017 | -0.089 | -0.005 | -0.004 | -0.005 | 0.009 | -0.008 | -0.025 | 0.036 | -0.011
7 | ATG4A (UniProt Q8WYN0) | 0.031 | -0.087 | -0.055 | -0.01 | 0.007 | 0.01 | -0.023 | -0.015 | 0.038 | -0.001
8 | CDK5RAP3 isoform 4 (UniProt Q96JB5) | 0.009 | -0.068 | -0.011 | -0.018 | 0.031 | -0.002 | -0.014 | -0.016 | 0.016 | 0.022
9 | CCDC186 (UniProt Q7Z3E2) | -0.018 | 0.026 | 0.01 | 0.007 | -0.03 | -0.009 | -0.027 | -0.039 | 0.007 | 0.016
10 | ATRIP (UniProt Q8WXE1) | -0.009 | 0.032 | -0.023 | 0.227 | 0.046 | 0.064 | 0.266 | -0.059 | -0.057 | 0.015
11 | CDKN2AIP (UniProt Q9NXV6) | -0.047 | 0.067 | 0.072 | -0.01 | -0.074 | -0.006 | -0.079 | -0.038 | 0 | 0.048
12 | C18orf25 isoform 2 (UniProt Q96B23) | 0.031 | 0.098 | -0.059 | -0.002 | 0.185 | 0.055 | -0.011 | -0.01 | -0.063 | 0.003
13 | CDC16 (UniProt Q13042) | -0.006 | -0.067 | -0.051 | 0.031 | -0.009 | 0.006 | 0.019 | 0.027 | -0.056 | -0.004
14 | CAMK2G isoform 8 (UniProt Q13555) | 0.009 | -0.193 | 0.027 | -0.094 | 0.018 | -0.027 | 0.116 | 0.026 | 0.044 | 0.036
15 | BCKDHB (UniProt P21953) | 0.013 | -0.034 | 0.033 | -0.089 | 0.049 | -0.098 | -0.117 | 0.065 | -0.012 | 0.134
16 | ATG13 isoform 2 (UniProt O75143) | 0.019 | -0.055 | -0.033 | 0.021 | -0.001 | -0.004 | 0.02 | -0.031 | 0.019 | 0.006

Row | Target | log2 fold change [1] | log2 fold change [2] | log2 fold change [3] | log2 fold change [4] | log2 fold change [5] | log2 fold change [6] | log2 fold change [7] | log2 fold change [8] | log2 fold change [9] | log2 fold change [10]
17 | CHCHD2 (UniProt Q9Y6H1) | -0.068 | -0.03 | -0.086 | 0.033 | -0.024 | 0.027 | 0.092 | 0.009 | 0.057 | -0.005
18 | CDC45 isoform 3 (UniProt O75419) | 0.035 | -0.008 | -0.065 | 0.029 | -0.005 | -0.022 | -0.017 | -0.014 | -0.004 | 0.066
19 | C18orf25 (UniProt Q96B23) | -0.025 | -0.315 | -0.086 | 0.015 | 0.001 | 0.003 | 0.004 | 0.005 | 0.029 | 0.114
20 | CCNB1 (UniProt P14635) | -0.013 | 0.008 | 0.032 | -0.019 | 0.01 | 0.001 | -0.11 | -0.034 | 0.026 | 0.01
21 | BTRC (UniProt Q9Y297) | 0.002 | 0.085 | -0.078 | 0.001 | 0 | -0.007 | 0.029 | -0.138 | -0.028 | 0.018
22 | CBX1 (UniProt P83916) | -0.012 | -0.158 | -0.012 | -0.006 | 0.03 | -0.017 | 0.017 | 0.008 | 0.03 | 0.029
23 | ATP9B (UniProt O43861) | 0.008 | -0.057 | 0.034 | 0.175 | -0.07 | 0.031 | 0.081 | 0.027 | -0.103 | -0.037
24 | CEPT1 (UniProt Q9Y6K0) | 0.025 | -0.005 | -0.216 (active) | 0.035 | 0.032 | -0.023 | -0.015 | 0 | 0.081 | 0.072
25 | C8orf37 (UniProt Q96NL8) | -0.006 | -0.174 | 0.029 | -0.064 | 0.005 | 0.001 | 0.037 | -0.067 | 0.007 | -0.047
26 | CFDP1 (UniProt Q9UEE9) | -0.027 | -0.023 | 0.067 | -0.024 | -0.02 | -0.004 | 0.033 | -0.03 | 0.011 | -0.017
27 | CHAC2 (UniProt Q8WUX2) | 0.019 | 0.097 | 0.049 | 0.022 | -0.023 | 0.055 | -0.012 | 0.032 | 0.044 | -0.038
28 | BNIP1 (UniProt Q12981) | -0.028 | 0.05 | -0.048 | -0.011 | -0.026 | 0.071 | -0.009 | 0.002 | 0.018 | -0.004
29 | BRAF (UniProt P15056) | -0.05 | -0.101 | -0.04 | 0.013 | -0.008 |  | 0 | -0.007 | 0.027 | -0.005
30 | BCORL1 isoform 3 (UniProt Q5H9F3) | 0.002 | -0.015 | 0.15 | -0.117 |  | 0.004 | -0.115 | -0.114 | -0.005 | 
31 | ATF7IP2 (UniProt Q5U623) | 0.012 | -0.034 | 0.086 | 0.026 | -0.069 | -0.027 | -0.132 |  |  | 0.027
